# Measurements from PubChem BioAssay AID1486 (The Scripps Research Institute Molecular Screening Center, 2009).
# In all, about 220,000 compounds went through this assay and about 2,400 (1.1%) were called active. The sample holds actives, similar compounds and a random draw of the others, so the mix is not that of the screen. Values without a mark were called inactive.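 Rule for the calls: active = inhibition above a per-campaign cutoff, the mean inhibition of all tested compounds plus 3 SD (cut at about 27% in these data); inactive = the rest.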
# Assay: growth loss in parental Ba/F3 cells – cell-based, murine pro-B, CellTiter-Glo luminescence, counter-screen for JAK2V617F inhibitor project (AID 1486);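 note: 0% = DMSO wells and 100% = JAK Inhibitor I control wells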
# Details: Ba/F3 parental viability, CellTiter-Glo ATP luminescence; at 5.6 µM; hits give high values
row,SMILES,inhibition
1,Cc1cc(=O)[nH]c(SCC(=O)Nc2ccc(Br)cc2)n1,-7.26%
2,CC(=O)c1ccc2c(c1)OCCOCCOc1ccc(C(C)=O)cc1OCCOCCO2,6.46%
3,COc1cccc(C(=O)Nc2ccc(NC(=O)c3ccco3)cn2)c1,-2.07%
4,Cn1ncc2c(NNC(=O)Cc3cccc4ccccc34)ncnc21,6.49%
5,Cc1csc(CN(C)C(=O)CC2C(=O)NCCN2CC(C)(C)C)n1 (stereo unspecified),9.22%
6,CC(=O)c1cc(-c2ccccc2)n(CCC(=O)NC2CCCCCC2)c1C,1.01%
7,Brc1ccc(-c2nn[nH]n2)cc1,0.72%
8,Cc1cc(CNC(=O)c2cccc([N+](=O)[O-])c2)c2ccccc2n1,-2.87%
9,CC1(C)CCSC(/C=C/c2ccccc2)=N1,-2.99%
10,Cc1nc(-c2ccccc2)cn2c1nc1ccccc12,6.83%
11,CCOC(=O)c1ccc(NC(=S)N2CCCC2)cc1,0.86%
12,Cc1csc(NC(=O)NC2(C(F)(F)F)Oc3ccccc3O2)n1,13.6%
13,O=C(CSc1nnc(-c2cccs2)n1-c1ccccc1)NCc1ccco1,1.12%
14,CC(C)(C)SCCNC(=O)c1cccc([N+](=O)[O-])c1,5.58%
15,CCCC1=Nc2cc(C(=O)NCc3ccco3)ccc2Sc2ccccc21,80.2% (active)
16,CCOC(=O)CSC1=C(C#N)C(c2sccc2C)CC(=O)N1 (stereo unspecified),81.7% (active)
17,CCCCCCCCn1c2c(c(=N)c3c1CCC3)CCCC2,88.4% (active)
18,COc1ccc(F)cc1S(=O)(=O)Nc1ccc2c(c1)OCO2,3.23%
19,Cc1c(/C=N\NC(=O)c2cc3ccccc3o2)c2ccccc2n1C,41.3% (active)
20,CCOn1c(SC(C)C)nc2ccccc2c1=O,3.34%
21,COc1cccc(OC)c1C(=O)Nc1ccc(N2CCCCC2)cc1,9.75%
22,CC(=O)NCc1ccc(S(=O)(=O)NC2CCN(Cc3ccccc3)CC2)cc1,-3.37%
23,Cc1cc(NC(=O)CN2C(=O)NC(C)(CCc3ccccc3)C2=O)no1 (stereo unspecified),-0.49%
24,CCOC(=O)c1ccc(NC(=O)Cn2cnc3cc(C)c(C)cc32)cc1,58.4% (active)

row,SMILES,inhibition
1,O=c1oc2ccccc2cc1-c1csc(Nc2ccc(O)cc2)n1,37.3% (active)
2,Cc1ccc(OCC(=O)N/N=C\c2ccco2)c(C)c1,-2.78%
3,O=C1/C(=C\c2ccsc2)NC(=S)N1c1ccccc1,1.31%
4,COC(=O)C1NN=C(C(=O)c2ccc(Br)cc2)C1c1cccc(Br)c1 (stereo unspecified),5.65%
5,Nc1ccc(N=Nc2ccccc2Cl)c(N)n1,-6.75%
6,CCOc1cccc(-n2nnnc2-c2ccc(OC)cc2)c1,56.8% (active)
7,O=C(/C=C/c1ccc(OCc2c(F)cccc2Cl)cc1)N1CCOCC1,67.9% (active)
8,COC(=O)CCNC(=O)c1ccc2[nH]c(C)c(C)c2c1,3.29%
9,O=C(Nc1cc(N2CCOCC2)ncn1)NC1(C(F)(F)F)Oc2ccc(Cl)cc2O1 (stereo unspecified),42.3% (active)
10,Clc1ccc(C[n+]2cc(-c3ccc(Cl)cc3)n3c2CCC3)cc1,58.9% (active)
11,COc1ccc(NS(=O)(=O)c2ccc(Oc3c(C#N)cccc3C#N)cc2)cc1,42% (active)
12,CCOc1ccc(N2C(=O)CC(N(O)c3ccccc3)C2=O)cc1 (stereo unspecified),-1.11%
13,CC(=O)Nc1ccc(Nc2c3ccccc3nc3ccccc23)cc1,97.3% (active)
14,COC(=O)[C@H](Cc1ccccc1)NC(=O)[C@@H]1C[C@H]1[C@@H](NC(=O)OCc1ccccc1)c1ccccc1,1.6%
15,Cc1ccc(C(C)C)cc1OCCN1CCCC1,5.38%
16,CC1(C)CC(=O)C/C(=N\NC(=O)c2cccs2)C1,8.84%
17,CCCN(CCC)CC(O)COc1ccccc1C(=O)Nc1ccccc1 (stereo unspecified),1.95%
18,c1ccc(-n2ncc3c(N4CCCC4)ncnc32)cc1,2.78%
19,COc1ccc(Nc2cc(C)nc(-n3nc(C)cc3C)n2)cc1,78% (active)
20,Cc1c(NC(=O)CSc2nnnn2-c2ccc(C(=O)O)cc2)c(=O)n(-c2ccccc2)n1C,9.83%
21,Cc1ccc(Oc2ccc(N)cc2)cc1,2.65%
22,C=CCOCCN(C)C1=NS(=O)(=O)c2ccccc21,3.69%
23,CNC(=O)c1csc(Cc2c(Cl)sc3ccc(Cl)cc23)n1,-0.25%
24,Cc1nn(-c2ccccc2)c(-n2cccc2)c1C(=O)O,7.83%

row,SMILES,inhibition
1,Cc1ncoc1C(=O)N1CCCC(C(=O)c2ccc3c4c(cccc24)CC3)C1 (stereo unspecified),5.56%
2,Cc1ccc(CN(C)CC(=O)Nc2cccc([N+](=O)[O-])c2)o1,1.42%
3,CCOc1ccc(-c2nc(N)ncc2-c2ccccc2OC)c(O)c1,-0.51%
4,N#C/C(=C\c1ccc(N2CCOCC2)o1)C(=O)N1CCOCC1,4.08%
5,O=c1[nH]c2cccnc2n(CCNc2ncc(C(F)(F)F)cc2Cl)c1=O,3.7%
6,Cc1ccc2nc(C)cc(N/N=C/c3ccc(F)cc3)c2c1,8.42%
7,COc1cc(OC)nc(S(C)(=O)=O)n1,-0.84%
8,CC[n+]1c(C)n(-c2ccccc2)c2ccc(NC(C)=O)cc21,57.7% (active)
9,COC(=O)Nc1nc2ccc(Sc3ccccc3)cc2[nH]1,76% (active)
10,CCOC(=O)C1CCN(C(=O)/C=C/c2cc(OC)c(OC)c(OC)c2)CC1,2%
11,N#Cc1ncc(C(F)(F)F)cc1Oc1cccnc1,3.06%
12,CCOC(=O)CN1C(=O)N[C@@H](c2ccc(Br)cc2)C(C(C)=O)=C1C,3.53%
13,CCc1ccc(-n2c(SCc3cc(=O)n4cc(Br)ccc4n3)nc3[nH]ncc3c2=O)cc1,3.56%
14,Cn1c(-c2ccc(F)cc2)cnc1SCC(=O)NNC(=O)Cc1ccccc1,1.6%
15,COc1ccc2c(c1OC)C(=O)OC2Nc1nc(-c2ccccc2)cs1 (stereo unspecified),40.2% (active)
16,Cc1ccc(NC(=O)Cn2nc(C)c3ccccc3c2=O)c(C)c1,4.31%
17,CNc1nnc(-c2ccco2)s1,-0.97%
18,CCOC(=O)c1ccc(NC(=O)Cn2nnc(-c3ccc(C)cc3)n2)cc1,1.76%
19,O=C1CC(c2ccccc2)CC(O)=C1C=NCCN1CCOCC1 (stereo unspecified),2.34%
20,N=C1/C(=C/c2cccn2-c2cccc([N+](=O)[O-])c2)C(=O)N=C2SC=CN12,3.29%
21,COc1ccc(C2=NOC(C(=O)NCc3ccco3)C2)cc1OC (stereo unspecified),64.1% (active)
22,Cc1cc(O)ccc1NC1=CC(=O)CC(C)(C)C1,6.24%
23,Cc1cc(C)cc(OCC(=O)NNC(=O)CCN2C(=O)c3ccccc3C2=O)c1,5.47%
24,O=S(=O)(NCc1ccco1)c1cnc(Cl)c(Cl)c1,-2.02%

row,SMILES,inhibition
1,CCOc1ccc(S(=O)(=O)Nc2ccc(S(=O)(=O)Nc3cc(OC)ccc3OC)cc2)cc1,5.24%
2,Cn1c(=O)c2c(nc(N/N=C/c3cccs3)n2Cc2ccc(Br)cc2)n(C)c1=O,2.68%
3,Cc1ccc(-c2nn(-c3cccc(F)c3)cc2CNCCc2ccncc2)o1,43% (active)
4,C=CC[n+]1c(-c2ccc(C)cc2)csc1NNC(=O)Nc1ccccc1,57.4% (active)
5,COc1ccc(Nc2cc(=O)n(-c3ccccc3)c3c2c(=O)n(C)c(=O)n3C)cc1,4.99%
6,COc1ccc(C2C=C(c3ccc(Br)cc3)Nc3nc(NS(C)(=O)=O)nn32)cc1 (stereo unspecified),-0.92%
7,COc1ccc(C(=O)C2CCCN(C(=O)c3cnsn3)C2)c(C)c1 (stereo unspecified),-0.94%
8,Cc1ccc(F)cc1NC(=O)Cc1nn(C)c(=O)c2ccccc12,37.3% (active)
9,CSc1ccc(C#N)cc1NC(=O)c1ccc(Cl)cc1,1.1%
10,COc1cc(OC)cc(C(=O)NCC(=O)OCc2csc(-c3ccccc3)n2)c1,10.9%
11,Cc1ccccc1CS(=O)(=O)CC1(O)CCN(C(=O)c2cccc(C(F)(F)F)c2)CC1,-1.41%
12,CCn1c(SCC(=O)Nc2sc(C)c(C)c2C#N)nnc1C1CC1,-1.4%
13,Cc1cc(C(=O)CSc2nc(N)cc(=O)[nH]2)c(C)n1-c1cccc(F)c1,4.66%
14,COC(=O)c1cc(NC(=O)c2ccco2)ccc1N1CCOCC1,1.48%
15,Cc1ccc(/C=C/C(=O)O)cc1S(=O)(=O)N1CCC(Cc2ccccc2)CC1,-3.54%
16,COC(=O)CNC(=O)c1ccccc1F,3.61%
17,COc1cc2c(cc1/C=C1/NC(=O)N(c3ccccc3)C1=O)OCO2,10.5%
18,COc1ccccc1-c1c(C#N)c(N)nc2c1CCC2,0.32%
19,CCOC(=O)c1cn(Cc2cccc(C)c2)nn1,2.15%
20,Cc1nc2ccc(C(=O)O)cc2[nH]1,-0.24%
21,COc1ccccc1C1C2=C(COC2=O)Nc2cc3c(cc21)OCO3 (stereo unspecified),80.4% (active)
22,Oc1ccc2ccccc2c1C=Nc1ccccc1,3.24%
23,Cc1ccc(OCC(=O)Nc2ccc(S(=O)(=O)Nc3ccccn3)cc2)cc1,0.56%
24,COc1cc(OC)c(OC)cc1/C=N/Nc1ncnc2c1[nH]c1ccc(C)cc12,-0.75%
